Compound activity deposited in PubChem by National Center for Advancing Translational Sciences (NCATS).
TGFb SMAD3 inh: inhibitors of TGF-b signaling | HepG2 CAGA-GFP TGF-b/SMAD3 reporter, GFP fluorescence, 18 h; TGF-beta stimulated, 500 pg/mL final | Potency, µM (top dose mostly 46.1 µM), without a hit: at the top dose activity, negative = inhibition, most hits filed as inhibitors | 410,000 compounds, 1.2% hits | AID 588855; also: % is scaled to controls: 0 for no effect and ±100 for the full control effect; nearly all actives have a fitted effect of over 65% in size
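First, reporter cells (HEPG2 CAGA-GFP) rested 2 h at 37 degrees C. Next, compounds were pinned in and TGF-beta added to 500 pg/mL final. After 18 h, GFP was imaged per cell and summed per well.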
S2 tox: reduces viability in counter-screen for ATXN expression inhibitors; S2 cells (HEK-293 line with an ATXN2-luciferase reporter) viability, CellTiter-Fluor protease fluorescence, 24 h; Potency, µM (top dose mostly 56.7 µM), most hits filed as cytotoxic; 400,000 compounds, 0.49% hits; also: nearly all actives have a fitted effect of over 40% in size
GLP1R inv ag: inverse agonists of human GLP-1 receptor | HEK293 GLP-1R CRE-luciferase, luminescence, 24 h; GLP-1R form is constitutively active | P43220 | 410,000 compounds, 1.6% hits | Potency, µM (series often up to 38.3 µM), without a hit: top-dose activity change, negative = inhibition, actives largely listed as inhibitors; also: % is scaled to controls: 0 for no effect and ±100 for the full control effect; nearly all actives have a fitted effect of over 55% in size
Target sequence (P43220 whole entry, looked up): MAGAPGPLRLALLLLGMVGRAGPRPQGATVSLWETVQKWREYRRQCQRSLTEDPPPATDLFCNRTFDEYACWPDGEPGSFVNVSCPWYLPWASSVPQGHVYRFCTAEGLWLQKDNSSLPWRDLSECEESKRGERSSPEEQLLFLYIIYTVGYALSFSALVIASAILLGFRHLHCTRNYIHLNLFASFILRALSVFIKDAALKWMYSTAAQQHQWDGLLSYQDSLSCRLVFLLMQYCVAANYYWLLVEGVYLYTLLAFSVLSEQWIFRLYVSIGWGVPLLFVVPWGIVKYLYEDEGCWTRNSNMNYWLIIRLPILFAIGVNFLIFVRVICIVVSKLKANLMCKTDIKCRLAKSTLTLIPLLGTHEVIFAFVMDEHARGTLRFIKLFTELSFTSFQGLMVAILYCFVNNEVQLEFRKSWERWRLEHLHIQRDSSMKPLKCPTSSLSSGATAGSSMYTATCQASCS
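GLP-1R inverse agonism mode: basal reporter luminescence in engineered HEK293 cells measured after one day of compound exposure at 37 deg C, with a 12 min room-temperature detection step.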
GLP-1R agonist: agonists of human GLP-1 receptor | Potency, µM (top dose mostly 45.6 µM), without a hit: top-dose activation, hits mostly activators | HEK293 GLP-1R CRE-luciferase, luminescence, 4-6 h; cells express a hypersensitive GLP-1R form | 380,000 compounds, 0.007% hits | P43220; also: % of control where 0% means no effect
ATXN2 expr inh: inhibitors of ATXN2 expression | Potency, µM (series often up to 57 µM), for inactives: at the highest dose activity change, negative = inhibition, hits mostly inhibitors | HEK-293 ATXN2-luciferase reporter, luminescence, 24 h | 360,000 compounds, 0.72% hits; also: % is scaled to controls: 0 for no effect and ±100 for the full control effect; nearly all actives have a fitted effect of over 55% in size
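qHTS (up to 57 uM final) was run with 24 h compound exposure of reporter cells at 37 °C. Each well was multiplexed: SteadyGlo luminescence measured ATXN2-luciferase expression after a fluorogenic Gly-Phe-AFC viability readout (25 uM final).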
HepG2 tox-1: HepG2 cytotoxicity, counter-screen for TGF-b inhibitors; AID 588856; Potency, µM (doses to about 46.1 µM), for the others: at the top dose activity change, negative = cytotoxicity, actives largely listed as cytotoxic; HepG2 CAGA-GFP viability, ATP luminescence, 18 h; 410,000 compounds, 0.76% hits
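CellTiter-Glo luminescence gave cytotoxicity after 18 hours at 37 degrees C. The cells were HepG2 CAGA-GFP in 1% FBS DMEM, stimulated with 500 pg/mL TGF-beta after compound addition. %Activity was normalised to no-cell wells (complete cell-killing) and DMSO (no toxicity), and curves were fitted and classified.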
TGFb confirm: confirmation of TGF-b signaling inhibitors in HepG2 reporter cells; shares compounds with TGFb SMAD3 inh; HepG2 CAGA-GFP TGF-b reporter, GFP fluorescence, 18 h; cells stimulated with TGF-beta, 500 pg/mL; Potency, µM (titrated, usually from 46.1 µM), inactives show at the highest dose activity, negative = inhibition, usual class: inhibitors; 1,600 compounds, 63% hits; AID 720534; also: % is scaled to controls: 0 for no effect and ±100 for the full control effect; nearly all actives have a fitted effect of over 65% in size
HepG2 tox-2: toxic to HepG2 cells in TGF-b counterscreen; Potency, µM (series often up to 46.1 µM), for the others: at the top dose activity, negative = cytotoxicity, hits mostly inhibitors; shares compounds with TGFb SMAD3 inh; AID 720535; HepG2 CAGA-GFP viability, ATP luminescence, 18 h; cells stimulated with TGF-beta, 500 pg/mL; 1,600 compounds, 27% hits; also: % is scaled to controls: 0 for no effect and ±100 for the full control effect; nearly all actives have a fitted effect of over 70% in size
TGFb CCL64 inh: orthogonal confirmation of TGF-b inhibitors in CCL64 cells; shares compounds with TGFb SMAD3 inh; CCL64 CAGA-GFP reporter, TGF-b stimulated, GFP fluorescence, 18 h; Potency, µM (highest dose often 46.1 µM), for inactives: top-dose activity, negative = inhibition, actives largely listed as inhibitors; 1,600 compounds, 41% hits; also: nearly all actives have a fitted effect of over 65% in size
COP TGFb inh: validation of TGF-b inhibitors in HepG2 COP promoter reporter. HepG2 COP-GFP TGF-b reporter, GFP fluorescence, 18 h; cells stimulated by added recombinant TGF-beta. shares compounds with TGFb SMAD3 inh. 1,600 compounds, 3% hits. AID 720537. Potency, µM (titrated, usually from 46.1 µM), without a hit: top-dose activity, negative = inhibition, hits mostly inhibitors; also: nearly all actives have a fitted effect of over 70% in size
Numbers without * were called inactive; i = inactive; ? = inconclusive; / = no result given. Sampled rows, rich in hits. Any-hit rate of the full collection: about 3.7%. Calls follow the shape of the dose curve; as a rule, active = well fitted curve in the direction sought with a large enough effect; inconclusive = small, poorly fitted or top-dose-only effect, or another doubt; inactive = no such curve, though single readings can be large; an effect the other way counts as inactive or inconclusive. Potency is read from the fitted curve at half-maximal effect.

SMILES | TGFb SMAD3 inh | S2 tox | GLP1R inv ag | GLP-1R agonist | ATXN2 expr inh | HepG2 tox-1 | TGFb confirm | HepG2 tox-2 | TGFb CCL64 inh | COP TGFb inh
CC1=C/C(=C\c2ccc(N(C)C)cc2)c2ccccc21 | -3% | / | / | / | / | -7% | / | / | / | /
COC(=O)[C@@]1(Cc2ccc(OC)cc2)[C@H]2c3cc(C(=O)N4CCCC4)n(Cc4c(CO)[nH]cc(C)c4=O)c3C[C@H]2CN1C(=O)c1ccccc1 | ? | i | 41% | 15% | 0% | -1% | -14% | -1% | 0% | -3%
S=C(NCCc1ccccc1)N1CCN(Cc2ccc(Cl)c(Cl)c2)CC1 | -3% | i | 12% | 0% | -33% | -23% | / | / | / | /
CCCCCC(=O)Nc1cccc(C2=NOC3(C2)C[C@H](C(N)=O)N(C(=O)c2ccccc2C(=O)c2ccccc2)C3)c1 (stereo partly drawn) | 11µM* | i | ? | 6% | -24% | -21% | ? | -10% | ? | 3%
CN(C)c1ccc(NC(=O)Nc2csc3ccccc23)cc1 | -11% | i | ? | 11% | 52% | -13% | / | / | / | /
Oc1ccccc1-c1nc2cnccn2c1Nc1ccc2c(c1)OCCO2 | ? | i | -8% | 0% | -17% | -4% | ? | -2% | ? | 0%
Cc1ccc(C)c(N2N=C(C(=O)Nc3ccccc3N3CCCC3)CCC2=O)c1 | 22µM* | i | ? | -6% | -14% | -22% | 12µM* | -14% | ? | 2%
COc1cccc(-c2csc(NC3OC(=O)c4c3ccc(OC)c4OC)n2)c1 (stereo not drawn) | 11µM* | ? | ? | 7% | 81% | -23% | 21µM* | -24% | ? | 22%
COC(=O)CN1C(=O)[C@@H]2[C@H](C1=O)[C@@H]1CC(C(=O)OC)=C[C@@H](C(=O)OC)C3C1=C(C(=O)[C@@]3(C)NC(=O)c1ccccc1)[C@@H]2C (stereo partly drawn) | -13% | / | / | / | / | 5% | / | / | / | /
COC(=O)c1cc2sc(C)cc2n1Cc1nc(-c2ccc(C)cc2)oc1C | / | / | 15% | / | / | 5% | / | / | / | /
O=C1NC[C@H](c2ccccc2)OC(=O)[C@@H](Cc2ccc(F)cc2)CC/C=C/C[C@H]1CC(=O)N(CCO)Cc1ccccc1 | 11µM* | 11µM* | -1% | -1% | 14µM* | / | 21µM* | / | ? | 53%
O=[N+]([O-])c1ccc(/C=C/c2cc(Cl)nc3ccccc23)cc1 | -7% | / | / | / | / | -19% | / | / | / | /
C=C1C=C(C(F)F)n2ncc(C(=O)NCc3ccc(Cl)cc3Cl)c2N1 | 5% | / | / | / | / | 16% | / | / | / | /
C[C@@H](CSc1ccccc1)CN1CC[C@H](C(C)(C)C)CCC1=O | ? | i | ? | 8% | -1% | -20% | / | / | / | /
Cc1ccc(N2CCN(C(=O)c3ccccc3)CC2)c(C)c1 | 10µM* | i | ? | 21% | -25% | -31% | ? | 7% | 18µM* | 15%
COc1ccc(OCCn2c(=N)n(CCO)c3ccccc32)cc1 | -10% | i | ? | -3% | -17% | -25% | / | / | / | /
Cc1ccc(-n2cc(CNCCc3cscn3)c(-c3ccc(F)cc3)n2)cc1 | ? | ? | ? | 11% | ? | -63% | / | / | / | /
COc1ccc2ccccc2c1/C=N/NC(=O)c1cccc(Br)c1 | -18% | i | ? | 27% | 5% | -1% | / | / | / | /
CC(C)(C)NCC(O)COc1ccc(NC(=O)NC2CCCCC2)cc1 (stereo not drawn) | / | i | / | -1% | 45% | / | / | / | / | /
CO[C@@H]1[C@@H](OC2OC(C)C(OC3CC(C)(O)C(O)C(C)O3)C(N(C)C)C2O)[C@@H](CC=O)C[C@@H](C)[C@@H](OC2CCC(N(C)C)C(C)O2)/C=C/C=C/C[C@@H](C)OC(=O)C[C@H]1OC(C)=O (stereo partly drawn) | / | / | / | -3% | / | / | / | / | / | /
COc1ccc(C2CC(c3c(-c4ccccc4)c4cc(Cl)ccc4[nH]c3=O)=NN2S(C)(=O)=O)cc1OC (stereo not drawn) | 8.9µM* | i | 3% | 3% | -19% | -79% | ? | -1% | ? | 19%
COc1ccc(C2(CNC(=O)c3ccccc3)CCCC2)cc1OC | -1% | i | 5% | 17% | -7% | 4% | / | / | / | /
Cc1nc2nc(NC(=O)c3ccc(C(C)(C)C)cc3)[nH]n2c(=O)c1C | -5% | / | 7% | / | / | -17% | / | / | / | /
COC(=O)C1CCCCN1Cc1ccc2c(c1)CN(C(=O)c1csc(-c3cccs3)n1)CCO2 (stereo not drawn) | / | i | / | / | / | / | / | / | / | /
CN=c1sc(C(=O)Nc2ccccc2)c(C)n1C | -6% | i | 5% | 1% | -7% | -1% | / | / | / | /
SMILES | TGFb SMAD3 inh | S2 tox | GLP1R inv ag | GLP-1R agonist | ATXN2 expr inh | HepG2 tox-1 | TGFb confirm | HepG2 tox-2 | TGFb CCL64 inh | COP TGFb inh
O=C(NCCc1nnc2n1CCN(Cc1cc3ccccc3o1)CC2)c1ccoc1 | / | i | / | / | / | / | / | / | / | /
COc1ccc(-c2nc(NC(=O)C3CC(=O)N(c4ccc5c(c4)OCCO5)C3)sc2C)cc1 (stereo not drawn) | 11µM* | ? | ? | 7% | 13µM* | -1% | 6.5µM* | ? | ? | 31%
O=C(NCc1ccc2c(c1)OCO2)c1cc([N+](=O)[O-])ccc1N1CCCCC1 | ? | ? | ? | -2% | -17% | -1% | ? | -5% | ? | 4%
CCSc1ccc([C@@H]2[C@@H]3C(=O)N(CC)C(=O)[C@@H]3[C@]3(C(=O)OC)CCCN23)cc1 | ? | i | 9% | -2% | 8% | -21% | ? | 4% | -11% | 0%
O=C(c1ccco1)N1CCN(C(=O)C2CCCc3c2[nH]c2ccc(Cl)cc32)CC1 (stereo not drawn) | 1µM* | i | 5µM* | 0% | 27% | -34% | ? | ? | ? | 10%
Cc1ccc(-c2nn(-c3ccccn3)c(=O)c3ccccc23)cc1 | -10% | i | -6% | 16% | -26% | -17% | / | / | / | /
CN1CCC[C@H]1CCNc1ccc2c(=O)c3ccccc3n(C)c2c1 | 16µM* | / | ? | 1% | ? | 0% | ? | ? | 21µM* | 62%
